In one test the test system is Staphylococcus aureus. The following applies: Concentration 32 ug.mL-1, ASSAY_TEST Inhibition of Bacterial Growth, detection method Absorption (OD600), MEDIA CAMHB, plate type 384well, NBS, CORNING #3640, time 18 hr.
A further test has as its system Escherichia coli. Conditions: Concentration 32 ug.mL-1, ASSAY_TEST Inhibition of Bacterial Growth, detection method Absorption (OD600), MEDIA CAMHB, plate type 384well, NBS, CORNING #3640, time 18 hr.

Results on 38 compounds are retold here after ChEMBL document CHEMBL4513135, “CO-ADD screening of IQOG CSIS (Spain) compounds”.

“And” between values parts separate entries of the source, which are not always exact repeats. Equal entries are not always repeated. Measured potencies and affinities stand elsewhere.

As for `COc1ccc2cc(C3C(C(C)=O)=C(C)Oc4nc5c(c(N)c43)CCCCC5)c(Cl)nc2c1` (stereo unspecified), the Inhibition in the test on Staphylococcus aureus is 26.1%; with Escherichia coli, 15.71%.

`CC(C)(C)OC(=O)Nc1ncccc1Br`: the Inhibition in the test on Staphylococcus aureus is 38.27%; with Escherichia coli it was -5.45%.

As for `C#CCN(C)Cc1cc2cc(OCCCCC3CCN(Cc4ccccc4)CC3)ccc2n1C.Cl`, the Inhibition with Staphylococcus aureus was 41%; with Escherichia coli it was -14.71%.

For the compound `N#Cc1c(-c2ccccc2)c2ccc3ccccc3c2oc1=O`, the results for the Inhibition with Staphylococcus aureus and with Escherichia coli were 33.43% and -8.95%, respectively.

For the compound `N#Cc1cc(C#N)c(N2CCC(O)CC2)nc1N`, the Inhibition with Staphylococcus aureus is 5.78%; with Escherichia coli it was -26.11%.

For the compound `Cl.N#Cc1c(N)nc(NCCO)c(C#N)c1-c1ccccc1`, the Inhibition is recorded as 32.81% in the test on Staphylococcus aureus and -7.39% in the test on Escherichia coli.

`COc1ccc2c(c1)cc(CN(C)Cc1cn(Cc3ccccc3)nn1)n2C`: the Inhibition in the test on Staphylococcus aureus was 6.23%; with Escherichia coli, -32.11%.

In the case of `CCOc1nc2nc(CCc3ccccc3)ccc2c(-c2ccccc2)c1C#N`, the Inhibition was 14.64% with Staphylococcus aureus and -39.9% with Escherichia coli.

In the case of `N#Cc1cc(C#N)c(Cl)nc1Cl`, the Inhibition is 15.28% with Staphylococcus aureus and -15.75% with Escherichia coli.

As for `COc1ccccc1C1C(C#N)=C(N)Oc2ccc3ccccc3c21` (stereo unspecified), the Inhibition with Staphylococcus aureus is 38.4%; with Escherichia coli, -7.08%.

For the compound `COC(=O)C(=Cc1ccc([N+](=O)[O-])cc1)NC(=O)c1ccccc1`, the Inhibition amounted to 7.69% with Staphylococcus aureus and 6.65% in the test with Escherichia coli.

Turning to `N#CC1=C(N)Oc2ccc3ccccc3c2C1c1ccc(O)cc1` (stereo unspecified), the Inhibition is recorded as 42.7% with Staphylococcus aureus and -6.77% in the test on Escherichia coli.

As for `Cl.NC1(C(=O)O)CC1c1cccc(Cl)c1` (stereo unspecified), the Inhibition with Staphylococcus aureus is 12.59%; in the test with Escherichia coli it was 12.02%.

In the case of `COc1ccc2nc(Cl)c(C=O)cc2c1`, the Inhibition in the test on Staphylococcus aureus (32 ug/mL) was 19.77% and 20.88%; with Escherichia coli (32 ug/mL), 18.53% and 18.96%.

Regarding `N#CC1=C(Cl)Oc2c(ccc3ccccc23)C1c1ccccc1[N+](=O)[O-]` (stereo unspecified), the Inhibition in the test with Staphylococcus aureus is reported as 15.73%; in the test on Escherichia coli, -14.23%.

With `Cn1c(CNNC(=O)c2ccco2)cc2ccccc21`, the Inhibition is 1.86% in the test with Staphylococcus aureus and 21.64% in the test on Escherichia coli.

Regarding `C#CCNc1[nH]c2ccc(O)cc2c1C#N`, the Inhibition is reported as 30.3% in the test with Staphylococcus aureus and -3.92% in the test on Escherichia coli.

`N#CC1=C(N)Oc2c(ccc3ccccc23)C1c1ccccc1` (stereo unspecified): the Inhibition in the test with Staphylococcus aureus is reported as 23.38%; in the test with Escherichia coli it was -4.89%.

Turning to `Cl.NNN1CCc2ccccc21`, the values for the Inhibition in the test on Staphylococcus aureus and in the test with Escherichia coli were 25.31% and 10.83%, respectively.

Consider `C=C1CN(Cc2ccccc2)c2c(C#N)c(-c3ccccc3)c(C#N)c(=N)n21`, for which the Inhibition is reported as 44.91% with Staphylococcus aureus and -0.81% with Escherichia coli.

As to `NNC(=O)CCc1c[nH]c2ccccc12`, the figures for the Inhibition with Staphylococcus aureus and in the test with Escherichia coli were 1.93% and 6.66%, respectively.

Take `Cc1cnc2ccc(Br)cn12`: the Inhibition in the test on Staphylococcus aureus was determined as 2.9%; with Escherichia coli it was 6.35%.

Regarding `Cc1ccc(C(O)SNNc2nc(C)nc3c2c(C)nn3-c2ccccc2)cc1` (stereo unspecified), the Inhibition with Staphylococcus aureus worked out at 4.03%; with Escherichia coli it was 5.46%.

Take `Cc1ccc(/C=N/NC(=O)c2c[nH]c3ccccc23)cc1`: the Inhibition in the test with Staphylococcus aureus is reported as 6.96%; in the test with Escherichia coli, 7.51%.

On to `COc1ccccc1C1C(C#N)=C(N)Oc2[nH]nc(C)c21` (stereo unspecified), for which the Inhibition with Staphylococcus aureus is recorded as 9.32%; in the test with Escherichia coli, 14.43%.

On to `O=C(N/N=C/Cc1ccccc1)c1cc2ccccc2n1Cc1ccccc1`, for which the Inhibition amounted to 8.78% with Staphylococcus aureus and 7.44% in the test with Escherichia coli.

Consider `O=C(NNCc1ccco1)c1cc2ccccc2[nH]1`, for which the Inhibition with Staphylococcus aureus is on record as -6.59%; with Escherichia coli it was -6.94%.

For the compound `C#CCN(C)Cc1cc2cc(OCc3ccccc3)ccc2n1C.O=C(O)C(=O)O`, the Inhibition in the test on Staphylococcus aureus was 41.66%; with Escherichia coli, -11.51%.

On to `COc1cc(Br)c(C=O)cc1OC`, for which the Inhibition with Staphylococcus aureus is listed as 28.77%; in the test on Escherichia coli, 5%.

`C/C(=N\NC(=O)c1cc2ccccc2n1Cc1ccccc1)C1CC1`: the Inhibition in the test with Staphylococcus aureus is on record as 7.87%; in the test on Escherichia coli, 7.24%.

Turning to `Cc1ccc(/C=C(\C#N)C(=O)c2ccccc2)cc1`, the Inhibition with Staphylococcus aureus came to 25.42%; in the test with Escherichia coli it was 15.2%.

Consider `COc1cc(C2CC2(N)C(=O)O)ccc1O` (stereo unspecified), for which the Inhibition in the test on Staphylococcus aureus was 4.38%; with Escherichia coli it was -1.72%.

Take `Nc1c2c(nc3c1CC(c1c(Cl)cccc1Cl)C(=O)N3)CCCC2` (stereo unspecified): the Inhibition is given as 22.21% with Staphylococcus aureus and 31.42% in the test on Escherichia coli.

With `CC(=O)Oc1cccc(C=C2N=C(c3ccccc3)OC2=O)c1`, the Inhibition in the test with Staphylococcus aureus is reported as 11%; in the test on Escherichia coli, 13.2%.

For the compound `C#CCNc1nc(NC2CCN(Cc3ccccc3)CC2)c(C#N)cc1C#N.Cl`, the Inhibition in the test with Staphylococcus aureus was -1.55%; with Escherichia coli, -6.24%.

Turning to `CCOc1nc2nc3c(c(N)c2cc1C#N)CCCC3`, the Inhibition was -2.29% in the test on Staphylococcus aureus and -2.83% with Escherichia coli.

As for `C#CCNc1nc(NCC#C)c(C#N)cc1C#N`, the Inhibition is -5.55% in the test with Staphylococcus aureus and -10.16% in the test on Escherichia coli.

For `N#Cc1cc(C#N)c(NCCC2CCN(Cc3ccccc3)CC2)nc1N`, the Inhibition is 49.11% in the test on Staphylococcus aureus and -25.69% in the test with Escherichia coli.

A word on the Inhibition: it is the drop in the measured response relative to a control, in per cent.
